# Compound activity (PubChem BioAssay)
# Cycloheximide cs: Cycloheximide Counterscreen for Small Molecule Inhibitors of Shiga Toxin; cell reporter, cycloheximide protein synthesis inhibition counterscreen; max response, %; actives 12% (n = 300,000); AID 2314, 2010; in the data active means max response mostly above about 13%, no sharp cut-off; inactive means mostly below about 14%; further: read at 38.3 µM for the half of the compounds with a filed dose; 0% is about no effect
# AmpC detergent: qHTS Inhibitors of AmpC Beta-Lactamase (assay with detergent); P00811; AmpC hydrolysis of nitrocefin, absorbance 480 nm, 0.01% Triton; Potency, µM (top dose mostly 114 µM), without a hit: at the top dose activity change, negative = inhibition, usual class: inhibitors; actives 0.041% (n = 370,000);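 further: potency means the concentration at half of the fitted maximal effect; 0% = no-compound wells and -100% = no-enzyme wells; nearly all actives have a fitted effect of over 25% in size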
# Target sequence (P00811 whole entry, looked up): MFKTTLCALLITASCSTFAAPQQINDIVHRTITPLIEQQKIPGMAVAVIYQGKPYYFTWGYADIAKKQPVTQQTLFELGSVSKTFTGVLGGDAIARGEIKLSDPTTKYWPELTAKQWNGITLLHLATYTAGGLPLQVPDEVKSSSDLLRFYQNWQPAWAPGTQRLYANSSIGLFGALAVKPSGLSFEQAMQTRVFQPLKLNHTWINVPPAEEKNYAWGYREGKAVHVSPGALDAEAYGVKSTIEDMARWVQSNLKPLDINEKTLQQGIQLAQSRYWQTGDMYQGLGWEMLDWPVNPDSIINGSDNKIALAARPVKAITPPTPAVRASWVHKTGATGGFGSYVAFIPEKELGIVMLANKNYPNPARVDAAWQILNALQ
#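 20 mM phosphate pH 7.0 + 0.01% (detergent screen) or 0.0001% Triton X-100; 5.3 nM AmpC reagent; cpd preinc 15 min RT; nitrocefin (800 uM stock) to start; A480 q20 s × 4 min; Activity was normalised to no-enzyme and no-compound control wells.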
# AMA1-RON2 inh: qHTS for Inhibitors of AMA1-RON; Towards Development of Antimalarial Drug Lead: Primary Screen; AlphaScreen AMA1-biotinylated RON2 peptide binding; Potency, µM (highest dose often 58.2 µM), for the others: top-dose activity change, negative = inhibition, actives largely listed as inhibitors; actives 0.2% (n = 360,000);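 further: potency means the concentration at half of the fitted maximal effect; 0% = vehicle wells and -100% = peptide control; nearly all actives have a fitted effect of over 45% in size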
#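 AMA1 (3D7) with his tag at 25 nM final met compounds first, then biotinylated RON2 peptide at 25 nM; detection used donor plus acceptor beads, 10 µg/mL apiece, read by AlphaScreen after 30 min at room temperature.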
# SARS PLpro yeast: qHTS of Yeast-based Assay for SARS-CoV PLP | S. cerevisiae expressing SARS-CoV PLpro, growth rescue | Potency, µM (series often up to 32.9 µM), without a hit: at the highest dose activity, positive = growth rescue, usual class: activators | actives 0.19% (n = 330,000) | AID 485353, 2010; calls by dose curve; further: potency means the concentration at half of the fitted maximal effect; 0% is about no effect; nearly all actives have a fitted effect of over 55% in size
# AmpC no deterg: qHTS Inhibitors of AmpC Beta-Lactamase (assay without detergent); P00811; AmpC nitrocefin hydrolysis, absorbance 480 nm, 0.0001% Triton; Potency, µM (series often up to 57.1 µM), without a hit: top-dose activity change, negative = inhibition, usual class: inhibitors; actives 0.52% (n = 330,000); AID 485341, 2010;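 further: potency means the concentration at half of the fitted maximal effect; plate controls were no compound for no effect and no enzyme for full effect; nearly all actives have a fitted effect of over 20% in size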
#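 20 mM phosphate pH 7.0 + 0.01% (detergent screen) or 0.0001% Triton X-100; 5.3 nM AmpC reagent; cpd preinc 15 min RT; nitrocefin (800 uM stock) to start; A480 q20 s × 4 min; Activity was normalised to no-enzyme and no-compound control wells.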
# Shiga inhibitor: A qHTS for Small Molecule Inhibitors of Shiga Toxin; Vero cells, Shiga toxin protein synthesis inhibition reporter; inhibition, % at 38.7 µM; actives 9.2% (n = 290,000); in the data active means inhibition mostly above about 28%, no sharp cut-off; inactive means mostly below about 43%; further: 0% is about no effect
# An asterisk follows results filed as active; ? = inconclusive; / = not tested or not shown; [ ] = remark or other dose. The sample as a whole holds a higher share of hits than the screen did. Unless noted, the call rests on the fitted dose curve; in most records, active means well fitted curve in the direction sought with a large enough effect; inconclusive means small, poorly fitted or top-dose-only effect, or another doubt; inactive means no such curve, though single readings can be large; an effect the other way counts as inactive or inconclusive.
SMILES,Cycloheximide cs,AmpC detergent,AMA1-RON2 inh,SARS PLpro yeast,AmpC no deterg,Shiga inhibitor
Cc1ccc(NC(=O)c2cc(C)n(-c3ccccc3)c2C)cc1,26*,5%,-5%[11.6 µM],-63%,-28%,25
CCN(CC)c1ccc(-c2nc(-c3ccccn3)no2)cc1[N+](=O)[O-],/,-4%,/,/,/,/
COc1ccc(C(=O)Nc2ccc(S(=O)(=O)N3CCCC3)cc2)cc1[N+](=O)[O-],-2,-5%,2%,1%,-26%,-2
O=C(/C=C/c1ccccc1)c1ccc(NC2=NCCCS2)cc1,26*,?,-7%,-24%,28µM*,30*
COc1ccc(C(=O)OCCN2CCCCC2)cc1,48*,3%,-1%,3%,-9%,51*
O=C(COc1ccccc1Cl)NC(=O)NC1CCCC1,26*,-11%,14%,10%,-12%,26
COc1cc2[nH]c3ccccc3c2cc1C,53*,-3%,4%,-2%,-27%,69*
COCCN(CCOC)C(=O)c1ccc(CSc2nc3ccccc3s2)cc1,32*,-5%,13%,-7%,128%,53*
COc1ccc2cc(CN(CC3COCCO3)S(=O)(=O)c3c(C)cc(C)cc3C)c(=O)[nH]c2c1 (stereo not drawn),2,-13%,/,0%,-8%,-14
Nc1ccc(Oc2ccc3nc(-c4ccccc4)c(-c4ccccc4)nc3c2)cc1,1,-5%,-2%,2%,-9%,-7
O=C(O)c1cccc(Nc2c([N+](=O)[O-])c(=O)oc3ccccc23)c1,73*,0%,2%,-1%,-1%,125*
NCCSC1CC(=O)N(c2ccc(Cl)c(Cl)c2)C1=O (stereo not drawn),16*,-2%,38%,-5%,-38%,36
Cc1ccnc(N/C=C/C(=O)c2ccc(Br)cc2)c1,49*,-6%,-12%,-2%,-28%,110*
S=C(NCC1CCCO1)Nc1ccc(Cl)c(Cl)c1 (stereo not drawn),13,?,12%,0%,8%[2.29 µM],50*
COc1ccc(-c2csc(NC(=O)CSCC(=O)Nc3cc(C)on3)n2)c(OC)c1,/,-11%,-3%,-2%,-28%,/
CN(C)c1ccc(/C=N/N2CCN(c3ccccn3)CC2)cc1,34*,-7%,-28%,1%,-10%,91*
Cc1[nH]nc(C(F)(F)F)c1CCC(=O)NC1CCCCCC1,/,/,21%,1%,-17%,/
CCOC(=O)c1cc(-c2ccccc2)sc1NC(=O)c1ccc(OC)cc1,-1,-1%,-3%,-1%,-19%,-12
Cc1ccc(OCCn2c(CNc3cccc(C)c3)nc3ccccc32)cc1,/,10%,/,/,/,/
C=CCNCCOc1ccc(C)cc1[N+](=O)[O-],3,-3%,-18%,-1%,-12%,7
Cc1ccc(-n2nc3ccc(N)cc3n2)cc1,28*,-6%,-8%,-11%,-17%,95
COc1ccc(NC(=O)O/N=C/c2ccncc2)cc1,15,-11%,0%,1%,-5%,43*
CS(=O)(=O)N1N=C(c2ccc(Br)cc2)CC1c1ccc2c(c1)OCO2 (stereo not drawn),45*,7%,-3%,-2%,-9%,83*
COc1ccccc1/C=N/N(C(C)=O)c1nc(-c2ccc(F)cc2)cs1,30*,7%,18%,0%,-10%,41
Cc1cc(N/C=C/C(=O)c2cccc3ccccc23)no1,11,?,-8%,-7%,-14%,27
O=C(CN1CCN(Cc2ccccc2)C1=O)NCCCN1CCOCC1,5,-3%,3%,-2%,-9%,-2
Cc1cc(NC(=O)c2ccc(C)c(C)c2)no1,37*,-17%,-4%,-4%,-9%,/
O=C(Nc1ccc(Cc2ccncc2)cc1)c1cccc([N+](=O)[O-])c1,23*,?,-3%,-8%,-11%,-23
